“And” between values parts separate entries of the source, which are not always exact repeats. Identical values can stand only once. Records with an inconclusive call do not appear. Entries that show only a call come without a potency. The source holds several records for some structures; these can differ, active in one and inactive in another. The source made the active and inactive calls. Unless noted, the call rests on the fitted dose curve; in most records, active means well fitted curve in the direction sought with a large enough effect in the repeat runs; inconclusive means weak or mixed curves; inactive means no such curve, though single readings can be large; an effect the other way counts as inactive or inconclusive.
What was measured:
[1] = target: Aryl hydrocarbon receptor (Homo sapiens) (UniProt P35869); test: qHTS assay to identify small molecule that activate the aryl hydrocarbon receptor (AhR) signaling pathway (AID 743085); further: nearly all actives have a fitted effect of over 15% in size; further: potency means the concentration at half of the fitted maximal effect;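 on activation: HG2L7.5c1 human HepG2 liver cells with stably integrated DRE-driven firefly reporter; series mostly up to about 70 µM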
Chain of Aryl hydrocarbon receptor (Homo sapiens) (P35869 whole entry, looked up): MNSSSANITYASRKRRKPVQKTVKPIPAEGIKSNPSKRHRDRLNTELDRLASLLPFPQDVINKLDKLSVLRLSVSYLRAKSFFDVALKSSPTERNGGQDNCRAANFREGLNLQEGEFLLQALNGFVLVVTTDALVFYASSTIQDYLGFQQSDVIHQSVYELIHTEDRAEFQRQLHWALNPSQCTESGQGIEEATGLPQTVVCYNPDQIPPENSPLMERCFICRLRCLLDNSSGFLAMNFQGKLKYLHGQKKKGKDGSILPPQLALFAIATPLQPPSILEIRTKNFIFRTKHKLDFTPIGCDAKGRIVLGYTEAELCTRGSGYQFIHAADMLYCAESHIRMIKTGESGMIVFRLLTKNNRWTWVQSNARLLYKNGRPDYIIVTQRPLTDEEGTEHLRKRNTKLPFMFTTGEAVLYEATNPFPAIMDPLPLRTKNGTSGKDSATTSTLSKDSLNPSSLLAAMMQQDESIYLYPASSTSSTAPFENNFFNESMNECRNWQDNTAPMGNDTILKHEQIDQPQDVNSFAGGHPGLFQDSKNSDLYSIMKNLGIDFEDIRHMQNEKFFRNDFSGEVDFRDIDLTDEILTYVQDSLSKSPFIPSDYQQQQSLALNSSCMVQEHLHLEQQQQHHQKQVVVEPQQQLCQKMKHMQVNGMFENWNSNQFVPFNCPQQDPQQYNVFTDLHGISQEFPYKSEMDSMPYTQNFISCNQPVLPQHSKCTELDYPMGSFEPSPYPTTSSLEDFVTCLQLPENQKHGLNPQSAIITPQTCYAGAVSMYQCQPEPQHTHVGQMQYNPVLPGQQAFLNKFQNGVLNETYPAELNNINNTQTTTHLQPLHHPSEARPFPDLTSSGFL
Outline: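 Measured in HG2L7.5c1 cells: CellTiter-Fluor signal (30 min incubation, 37C) for viability, then luciferase luminescence (30 min, room temperature). Compound contact time was 24 h at 37C, following a 5 h pre-incubation.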

[2] = qHTS assay to test for compound auto fluorescence at 590 nm (red) in HepG2 cells (AID 720674)
Outline: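 We screened compounds on adherent HepG2 cells, incubating them for an hour at 37 C in 5% CO2 before reading emission at 590 nm under 540 nm excitation; values reflect equivalence to Rose Bengal sodium fluorescence.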

[3] = qHTS assay to test for compound auto fluorescence at 535 nm (green) in HepG2 cells (AID 720675)
[4] = qHTS assay to test for compound auto fluorescence at 535 nm (green) in HEK293 cells (AID 720680)
[5] = qHTS assay to test for compound auto fluorescence at 590 nm (red) in HepG2 cell free culture (AID 720684)
Outline: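 Cell-free; medium MEM + 10% FBS; compound or DMSO added by pintool; read Ex 540/Em 590 nm; Rose Bengal sodium as red reference fluorophore.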

[6] = qHTS assay to test for compound auto fluorescence at 460 nm (blue) in HepG2 cells (AID 720687)
Outline: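 Blue-channel autofluorescence (Ex/Em 405/460 nm, triamterene-equivalent) was measured after 1 hr compound exposure at 37 C, 5% CO2. Cells were HepG2, plated overnight at 37 C in MEM plus 10% FBS.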

[7] = qHTS assay for small molecules that induce genotoxicity in human embryonic kidney cells expressing luciferase-tagged ATAD5 (AID 651632); further: nearly all actives have a fitted effect of over 15% in size
Outline: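 Concentration-response screen for ATAD5 upregulation in HEK293T luciferase reporter cells; 16 hr treatment at 37C, then luminescence after 30 min with Amplite at room temperature.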

[8] = qHTS assay for small molecule disruptors of the mitochondrial membrane potential - cell viability (AID 720634; calls by dose curve;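 further: human HepG2 liver cancer cells; series mostly up to about 83 µM; nearly all actives have a fitted effect of over 20% in size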)
Outline: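 In this qHTS format, HepG2 cells plated overnight were pinned with compound, incubated 1 hr, and assayed for ATP luminescence with CellTiter-Glo after m-MPI dye addition.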

[9] = qHTS assay to test for compound auto fluorescence at 535 nm (green) in HEK293 cell free culture (AID 720682)
Outline: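 Using fluorescein as calibrant, autofluorescence was quantified at 485/535 nm in cell-free DMEM containing 10% FBS after pintool addition of compound or vehicle.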

[10] = target: Glucocorticoid receptor (Homo sapiens) (UniProt P04150); test: qHTS assay to identify small molecule agonists of the glucocorticoid receptor (GR) signaling pathway (AID 720691; active means well fitted activation curve with a large enough effect in the signal ratio in the repeat runs, not every such curve was filed as active; the % refers to the signal ratio)
Chain of Glucocorticoid receptor (Homo sapiens) (P04150 whole entry, looked up): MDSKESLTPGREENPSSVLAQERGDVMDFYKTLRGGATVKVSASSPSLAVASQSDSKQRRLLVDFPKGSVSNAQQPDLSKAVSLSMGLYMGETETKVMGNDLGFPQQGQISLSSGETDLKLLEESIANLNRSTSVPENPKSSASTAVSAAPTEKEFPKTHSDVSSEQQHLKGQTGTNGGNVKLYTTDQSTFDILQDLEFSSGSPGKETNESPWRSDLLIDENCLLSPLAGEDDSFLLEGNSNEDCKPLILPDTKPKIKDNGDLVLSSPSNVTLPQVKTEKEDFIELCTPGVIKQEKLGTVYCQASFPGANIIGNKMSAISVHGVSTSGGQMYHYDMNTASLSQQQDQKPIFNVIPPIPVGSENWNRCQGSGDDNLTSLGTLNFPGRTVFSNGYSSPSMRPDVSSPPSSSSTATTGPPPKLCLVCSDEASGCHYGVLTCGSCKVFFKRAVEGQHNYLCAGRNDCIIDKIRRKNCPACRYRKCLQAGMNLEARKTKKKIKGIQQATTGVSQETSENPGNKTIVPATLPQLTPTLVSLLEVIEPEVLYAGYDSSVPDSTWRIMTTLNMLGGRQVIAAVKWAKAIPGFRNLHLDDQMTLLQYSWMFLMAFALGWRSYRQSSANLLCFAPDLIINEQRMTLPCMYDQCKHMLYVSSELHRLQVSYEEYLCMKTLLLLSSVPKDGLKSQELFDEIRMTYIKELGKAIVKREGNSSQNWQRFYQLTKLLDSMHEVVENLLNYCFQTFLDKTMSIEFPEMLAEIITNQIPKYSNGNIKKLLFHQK
Outline: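 Measures GR pathway activation through a GRE-beta-lactamase reporter stably integrated in HeLa cells, with 18 h compound treatment at 37 C and fluorescence detection using a FRET substrate.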

[11] = qHTS assay for identifying genotoxic compounds that show differential cytotoxicity against isogenic chicken DT40 cell lines with known DNA damage response pathways - wild type cell line (AID 743012); further: nearly all actives have a fitted effect of over 60% in size; further: potency means the concentration at half of the fitted maximal effect
Outline: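 Endpoint: CellTiter-Glo luminescence, 30 min RT. Cells: wild type DT40, 300/well. Exposure: compounds in DMSO, 40 h, 37 C/5% CO2, after ~0.5 h pre-incubation.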

[12] = qHTS assay for identifying genotoxic compounds that show differential cytotoxicity against isogenic chicken DT40 cell lines with known DNA damage response pathways - Rev3 mutant cell line (AID 743014); further: nearly all actives have a fitted effect of over 55% in size; further: potency means the concentration at half of the fitted maximal effect
[13] = qHTS assay for identifying genotoxic compounds that show differential cytotoxicity against isogenic chicken DT40 cell lines with known DNA damage response pathways - Rad54/Ku70 mutant cell line (AID 743015); further: nearly all actives have a fitted effect of over 60% in size; further: potency means the concentration at half of the fitted maximal effect
[14] = qHTS assay to identify small molecule antagonists of the thyroid receptor (TR) signaling pathway - cell viability counter screen (AID 743064); further: nearly all actives have a fitted effect of over 50% in size; further: potency means the concentration at half of the fitted maximal effect
Outline: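 Counter screen for cytotoxicity: compound plus T3 (1 nM final) on GH3.TRE-Luc cells, 23.5 h at 37 °C, then fluorescence viability readout with CellTiter-Fluor.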

[15] = target: Estrogen receptor (Homo sapiens) (UniProt P03372); test: qHTS assay to identify small molecule antagonists of the estrogen receptor alpha (ER-alpha) signaling pathway (AID 743069; active means well fitted curve in the direction sought with a large enough effect in the signal ratio in the repeat runs, not every such curve was filed as active; the % refers to the signal ratio)
Chain of Estrogen receptor (Homo sapiens) (P03372 whole entry, looked up): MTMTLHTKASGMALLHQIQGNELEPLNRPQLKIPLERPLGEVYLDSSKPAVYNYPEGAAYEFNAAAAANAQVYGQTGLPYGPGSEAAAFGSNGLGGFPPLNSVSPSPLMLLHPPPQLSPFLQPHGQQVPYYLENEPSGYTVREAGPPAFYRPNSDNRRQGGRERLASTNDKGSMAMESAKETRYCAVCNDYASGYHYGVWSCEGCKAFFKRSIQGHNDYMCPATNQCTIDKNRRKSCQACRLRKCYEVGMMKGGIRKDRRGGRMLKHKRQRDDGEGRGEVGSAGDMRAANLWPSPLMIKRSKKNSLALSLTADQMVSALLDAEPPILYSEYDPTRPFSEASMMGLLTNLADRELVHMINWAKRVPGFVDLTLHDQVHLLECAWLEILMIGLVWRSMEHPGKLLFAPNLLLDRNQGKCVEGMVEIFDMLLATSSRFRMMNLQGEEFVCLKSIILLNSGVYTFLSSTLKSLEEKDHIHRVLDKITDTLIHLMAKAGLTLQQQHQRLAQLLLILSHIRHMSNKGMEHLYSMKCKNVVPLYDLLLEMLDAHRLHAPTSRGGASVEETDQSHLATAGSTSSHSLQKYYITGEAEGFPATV
Outline: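 Antagonist mode: compounds in DMSO were co-added with 17beta-estradiol to ER-alpha-bla HEK293 cells (2% charcoal-stripped serum) and left 18 h at 37C. Reporter inhibition was measured as FRET fluorescence after 2 h LiveBLAzer substrate at room temperature.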

[16] = target: Estrogen receptor (Homo sapiens) (UniProt P03372); test: qHTS assay to identify small molecule agonists of the estrogen receptor alpha (ER-alpha) signaling pathway (AID 743075; calls by dose curve;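 further: HEK293 GripTite cells with ER-alpha and UAS-driven beta-lactamase reporter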)
[17] = target: Estrogen receptor (Homo sapiens) (UniProt P03372); test: qHTS assay to identify small molecule agonists of the estrogen receptor alpha (ER-alpha) signaling pathway using the BG1 cell line (AID 743079); further: nearly all actives have a fitted effect of over 20% in size
[18] = qHTS assay to identify small molecule antagonists of the estrogen receptor alpha (ER-alpha) signaling pathway using the BG1 cell line (AID 743080; calls by dose curve;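 further: BG1 cells stimulated with 17beta-estradiol alongside compound; series mostly up to about 70 µM; nearly all actives have a fitted effect of over 25% in size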)
Outline: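 BG1Luc4E2, endogenous ER-alpha, 4xERE-luc; 5 d charcoal-stripped FBS, phenol red free; 24 h plating; cpd + 17beta-estradiol 21.5 h, 37 C/5% CO2; CellTiter-Fluor viability 30 min, then ONE-Glo luciferase 30 min RT.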

[19] = target: Nuclear receptor subfamily 1 group I member 2 (Homo sapiens) (UniProt O75469); test: CYP3A4 induction through human pregnane X receptor (PXR) by small molecules, qHTS assay (AID 1346984); further: nearly all actives have a fitted effect of over 40% in size
Outline: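 After 24 h at 37C with compound, DPX-2 cells (HepG2, co-transfected PXR response element and CYP3A4 promoter-luciferase) got 3uM final P450-Glo Luciferin-IPA for 3 h; One-Glo luminescence followed.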

[20] = target: Peroxisome proliferator-activated receptor gamma (Homo sapiens) (UniProt P37231); test: qHTS assay to identify small molecule agonists of the peroxisome proliferator-activated receptor gamma (PPARg) signaling pathway (AID 743094; active means well fitted activation curve with a large enough effect in the signal ratio in the repeat runs, not every such curve was filed as active; the % refers to the signal ratio)
Chain of Peroxisome proliferator-activated receptor gamma (Homo sapiens) (P37231 whole entry, looked up): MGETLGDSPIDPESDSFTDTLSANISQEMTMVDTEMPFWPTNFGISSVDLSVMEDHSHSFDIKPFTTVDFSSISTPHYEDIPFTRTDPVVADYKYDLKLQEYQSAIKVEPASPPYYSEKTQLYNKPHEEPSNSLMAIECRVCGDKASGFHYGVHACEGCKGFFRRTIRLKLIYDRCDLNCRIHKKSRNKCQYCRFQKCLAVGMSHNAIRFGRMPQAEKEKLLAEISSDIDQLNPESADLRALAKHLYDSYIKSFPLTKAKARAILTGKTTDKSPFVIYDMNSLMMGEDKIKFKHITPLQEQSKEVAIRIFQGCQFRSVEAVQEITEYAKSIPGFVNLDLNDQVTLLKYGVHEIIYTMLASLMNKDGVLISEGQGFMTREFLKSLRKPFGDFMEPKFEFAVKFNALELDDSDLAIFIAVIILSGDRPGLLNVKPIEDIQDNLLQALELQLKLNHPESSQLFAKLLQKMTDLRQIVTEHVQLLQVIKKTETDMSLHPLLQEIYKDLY
Outline: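 Fluorescence-based beta-lactamase readout in HEK293H PPARg UAS-bla cells after 17 h compound exposure (37C) and 1 h B/G FRET substrate incubation at room temperature.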

Cc1cccc(C)c1
Potency [1]: inactive

c1ccc2c(c1)ccc1ncccc12
Potency [1]: inactive

Cc1cc([N+](=O)[O-])ccc1N
Potency [1]: inactive

Cc1ccc2ccccc2c1C
outcome [2]: inactive | Potency [3]: inactive | Potency [4]: inactive | outcome [5]: inactive | Potency [6]: inactive

Nc1ccc(N)c2ccccc12
Potency [1]: 0.968 µM (active)

O=C(O)/C=C\C(=O)O
Potency [7]: inactive | Potency [8]: inactive | outcome [2]: inactive | Potency [3]: inactive | Potency [4]: inactive | Potency [9]: inactive | outcome [5]: inactive | Potency [6]: inactive | Potency [10]: inactive | Potency [11]: inactive | Potency [12]: inactive | Potency [13]: inactive | Potency [14]: inactive

CNc1ccccc1
Potency [1]: inactive

CCCCCCCCCc1ccc(OCCOCCO)cc1
Potency [1]: inactive

ClC(Cl)(Cl)c1ccc(C(Cl)(Cl)Cl)cc1
Potency [1]: inactive

Cc1ccc([N+](=O)[O-])cc1N
Potency [1]: 61.1 µM (active)

N#CCCNCCC#N
Potency [1]: inactive

O=[N+]([O-])c1ccccc1Cl
outcome [2]: inactive | Potency [3]: inactive | Potency [4]: inactive | Potency [9]: inactive | outcome [5]: inactive | Potency [6]: inactive | Potency [1]: inactive

O=C(O)/C=C/C(=O)O
Potency [7]: inactive | outcome [2]: inactive | Potency [3]: inactive | Potency [4]: inactive | Potency [9]: inactive | outcome [5]: inactive | Potency [6]: inactive | Potency [11]: inactive | Potency [12]: inactive | Potency [13]: inactive | Potency [14]: inactive

Cc1ccc(O)cc1C
outcome [2]: inactive | Potency [3]: inactive | Potency [4]: inactive | Potency [9]: inactive | outcome [5]: inactive | Potency [6]: inactive

Cc1ccc([N+](=O)[O-])c(C)c1
Potency [1]: inactive

O=C1OC(=O)c2c(Br)c(Br)c(Br)c(Br)c21
Potency [1]: inactive

O[C@H]1[C@H]2[C@H](O)CCCN2C[C@H]1O
Potency [7]: inactive | Potency [8]: inactive | outcome [2]: inactive | Potency [3]: inactive | Potency [4]: inactive | Potency [9]: inactive | outcome [5]: inactive | Potency [6]: inactive | Potency [10]: inactive | Potency [11]: inactive | Potency [14]: inactive | Potency [15]: inactive | Potency [16]: inactive | Potency [17]: inactive | Potency [18]: inactive | Potency [1]: inactive | Potency [19]: inactive

CN1[C@H]2CC[C@@H]1[C@@H](C(=O)O)[C@@H](OC(=O)c1ccccc1)C2
Potency [7]: inactive | outcome [2]: inactive | Potency [3]: inactive | Potency [4]: inactive | outcome [5]: inactive | Potency [6]: inactive | Potency [11]: inactive | Potency [12]: inactive | Potency [13]: inactive | Potency [14]: inactive | Potency [15]: inactive | Potency [16]: inactive | Potency [17]: inactive | Potency [18]: inactive | Potency [1]: inactive | Potency [20]: inactive | Potency [19]: inactive

C[N+]1(C)[C@@H]2CC[C@H]1CC(OC(=O)c1c[nH]c3ccccc13)C2 (stereo partly drawn)
Potency [7]: inactive | Potency [3]: inactive | Potency [9]: inactive | outcome [5]: inactive | Potency [6]: inactive | Potency [13]: inactive | Potency [14]: inactive | Potency [15]: inactive | Potency [16]: inactive | Potency [17]: inactive | Potency [18]: inactive | Potency [20]: inactive | Potency [19]: inactive

C[C@]12CCC(=O)C=C1C=C[C@@H]1[C@@H]2CC[C@@]2(C)[C@H]1CC[C@@]2(O)CCC(=O)O
Potency [7]: inactive | Potency [8]: inactive | outcome [2]: inactive | Potency [3]: inactive | Potency [4]: inactive | outcome [5]: inactive | Potency [10]: inactive | Potency [14]: inactive | Potency [1]: inactive | Potency [20]: inactive | Potency [19]: inactive

CC(=O)Oc1ccc2c3c1O[C@H]1[C@@H](OC(C)=O)C=C[C@H]4[C@@H](C2)N(C)CC[C@@]341
Potency [7]: inactive | Potency [8]: inactive | outcome [2]: inactive | Potency [3]: inactive | Potency [4]: inactive | Potency [9]: inactive | outcome [5]: inactive | Potency [10]: inactive | Potency [11]: inactive and 68.3 µM (active) | Potency [12]: inactive | Potency [13]: inactive | Potency [14]: inactive | Potency [15]: inactive | Potency [16]: inactive | Potency [17]: inactive | Potency [18]: inactive | Potency [19]: inactive

CCC1(c2cnc[nH]2)Cc2ccccc2C1
Potency [7]: inactive | Potency [8]: inactive | Potency [3]: inactive | Potency [4]: inactive | Potency [9]: inactive | outcome [5]: inactive | Potency [6]: inactive | Potency [11]: 21.1 µM (active) and 26.6 µM (active) | Potency [12]: 26.6 µM (active) | Potency [13]: 26.6 µM (active) | Potency [15]: inactive | Potency [16]: inactive | Potency [17]: inactive | Potency [18]: inactive

O=C1CCCCC1CN1CCCCC1 (stereo not drawn)
outcome [2]: inactive | Potency [3]: inactive | Potency [9]: inactive | outcome [5]: inactive | Potency [6]: inactive | Potency [10]: inactive | Potency [11]: 23.7 µM (active) | Potency [14]: inactive | Potency [15]: inactive | Potency [16]: inactive | Potency [17]: inactive | Potency [18]: inactive | Potency [1]: inactive | Potency [20]: inactive | Potency [19]: inactive

C/C(=C\c1csc(C)n1)[C@@H]1C[C@@H]2O[C@]2(C)CCC[C@H](C)[C@H](O)[C@@H](C)C(=O)C(C)(C)[C@@H](O)CC(=O)O1
Potency [7]: inactive | Potency [8]: inactive | outcome [2]: inactive | Potency [4]: inactive | Potency [9]: inactive | Potency [6]: inactive | Potency [10]: inactive | Potency [11]: 0.0019 µM (active) | Potency [12]: 0.0024 µM (active) | Potency [14]: 0.0038 µM (active) | Potency [15]: inactive | Potency [17]: inactive | Potency [1]: inactive | Potency [20]: inactive | Potency [19]: inactive

CCCC(C)(COC(N)=O)COC(=O)NC1CC1 (stereo not drawn)
Potency [7]: inactive | outcome [2]: inactive | Potency [4]: inactive | Potency [9]: inactive | outcome [5]: inactive | Potency [10]: inactive | Potency [11]: inactive | Potency [12]: inactive | Potency [13]: inactive | Potency [14]: inactive | Potency [15]: inactive | Potency [16]: inactive | Potency [17]: inactive | Potency [18]: inactive | Potency [19]: inactive

Clc1ccc2c(c1)C(c1ccccc1)=NCc1nncn1-2
Potency [7]: inactive | Potency [8]: inactive | outcome [2]: inactive | Potency [3]: inactive | Potency [4]: inactive | Potency [9]: inactive | outcome [5]: inactive | Potency [6]: inactive | Potency [10]: inactive | Potency [11]: inactive | Potency [13]: inactive | Potency [14]: inactive | Potency [15]: inactive | Potency [16]: inactive | Potency [17]: inactive | Potency [18]: inactive | Potency [1]: inactive | Potency [20]: inactive | Potency [19]: inactive

C[N+]1([O-])[C@@H]2CC[C@H]1CC(OC(=O)C(CO)c1ccccc1)C2 (stereo partly drawn)
Potency [7]: inactive | Potency [8]: inactive | outcome [2]: inactive | Potency [3]: inactive | Potency [9]: inactive | outcome [5]: inactive | Potency [10]: inactive | Potency [11]: inactive | Potency [12]: inactive | Potency [13]: inactive | Potency [14]: inactive | Potency [15]: inactive | Potency [16]: inactive | Potency [17]: inactive | Potency [18]: inactive | Potency [1]: inactive | Potency [19]: inactive

From PubChem BioAssay (Tox21)
